High-throughput results: PubChem BioAssay, National Center for Advancing Translational Sciences (NCATS)
Compounds with a hit are over-represented: about 3% of the library has one in this group of screens.
Nrf2 ARE act = activators of Nrf2 (ARE) signaling. AREc32 ARE-luciferase reporter (MCF7-derived line), luminescence, 24 h. Potency, µM (series often up to 46.1 µM), most hits filed as activators. 410,000 tested, 0.31% active. AID 624171; also: nearly all actives have a fitted effect of over 65% in size
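Steps: seed AREc32_Fluc cells (1000/well, 5% FBS OPTI-MEM); incubate overnight at 37 deg C; add 23 nL compound; incubate 24 hr; add Steady-Glo; hold 30 min RT; read luminescence.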
Glioma ERSR ind = ER stress response induction in glioma. Potency, µM, most hits filed as activators. U87-MG GRP78 promoter luciferase reporter, 16 h. 420,000 tested, 0.02% active; also: series mostly up to about 76 µM; nearly all actives have a fitted effect of over 35% in size
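ERSR induction read as luciferase luminescence (Bright-Glo, 10 min at room temperature) in stably transfected human U87-MG glioma cells exposed to compounds for 16 h, using GRP78 as sensor.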
DRD3 antagonist = D3 dopamine receptor (human) antagonism | P35462 | D3R cells, DiscoveRx beta-arrestin luminescence, antagonist mode; hits give low values | max response, negative = inhibition, % | 360,000 tested, 2.5% active | AID 652054; in the data active = max response below about -50%; inconclusive = no clear call, values can overlap the other calls
Target sequence (P35462 whole entry, looked up): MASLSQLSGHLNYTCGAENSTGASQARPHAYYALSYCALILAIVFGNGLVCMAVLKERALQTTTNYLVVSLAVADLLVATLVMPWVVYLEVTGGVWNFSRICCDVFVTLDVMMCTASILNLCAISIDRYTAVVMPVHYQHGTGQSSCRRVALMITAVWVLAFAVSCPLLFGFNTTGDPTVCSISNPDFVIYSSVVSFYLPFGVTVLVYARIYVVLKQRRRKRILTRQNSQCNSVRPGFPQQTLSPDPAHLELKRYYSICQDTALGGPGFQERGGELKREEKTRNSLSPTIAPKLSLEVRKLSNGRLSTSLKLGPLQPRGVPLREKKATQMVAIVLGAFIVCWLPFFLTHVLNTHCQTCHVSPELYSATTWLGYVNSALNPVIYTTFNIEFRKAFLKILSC
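Cells expressing the human receptor were seeded at 1500 cells/well, incubated overnight at 37 degrees C in 5% CO2, then exposed to library compounds with dopamine controls for 90 minutes at 37 degrees C before luminescent detection.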
DRD3 agonist = activates the human D3 dopamine receptor. P35462. D3R DiscoveRx beta-arrestin cells, luminescence, 90 min. max activation, %. 410,000 tested, 0.58% active. AID 652048; in the data active = max activation above about 30%
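Agonist-mode cell screen: cells plated at 1500/well and incubated overnight at 37 °C, then exposed to library compounds for 90 min at 37 °C. Detection reagent was added for 30–60 min at room temperature, and luminescence was read.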
Large screens that a line does not name were inactive; ! = not confirmed by another sample. Unless noted, calls follow the shape of the dose curve; as a rule, active = well fitted curve in the direction sought with a large enough effect; inconclusive = small, poorly fitted or top-dose-only effect, or another doubt; inactive = no such curve, though single readings can be large; an effect the other way counts as inactive or inconclusive.

NS(=O)(=O)c1ccc(NC2=CC(=O)C(=O)c3ccccc32)cc1	DRD3 antagonist -53
COc1cccc(CN2CC34CC(c5ccc(C(C)=O)cc5)C(CC3S2(=O)=O)O4)c1 (centres undefined)	none (no result: Nrf2 ARE act, DRD3 antagonist, DRD3 agonist)
CCN1CCN(c2ncc(C(=O)Nc3cc(Cl)c(OC)cc3OC)c3ccccc23)CC1	none
C[C@@H](CN1CCC[C@H]1CN1C(N)=NC[C@@H]1Cc1ccccc1)N1C[C@@H](Cc2ccccc2)N(CCc2ccc(Cl)c(Cl)c2)C1=N	DRD3 antagonist -53.1
COc1cccc2cc(-c3nc(Nc4cccc(C)c4)sc3C)c(=O)oc12	DRD3 agonist 80.3 (no result: DRD3 antagonist)
Cc1nn(C)c2c1c(-c1ccccc1)cc(=O)n2Cc1ccccc1F	none (no result: DRD3 antagonist)
Cc1cc(Cl)ccc1OCC(=O)NCC1Cc2cc(-c3cnccn3)ccc2O1 (centres undefined)	none (no result: Nrf2 ARE act, DRD3 antagonist, DRD3 agonist)
O=C(Nc1cccc(-c2nc3ncccc3o2)c1)c1ccc(-c2cccc(Cl)c2Cl)o1	none (no result: DRD3 antagonist)
CCc1nc2c(OCCC3CCCCC3)cccn2c1N(C)C(=O)c1cccs1	DRD3 antagonist -101
Cc1ccccc1NC(=S)NC(=O)c1cc(-c2ccccc2)nc2ccccc12	none
CCCn1c(SCC(=O)Nc2cc(C)on2)nc2c1c(=O)n(C)c(=O)n2C	DRD3 antagonist -50.7
Cc1cc(C)c2oc(-c3cccc(NC(=O)c4ccco4)c3)nc2c1	none (no result: DRD3 antagonist)
CCC1Nc2ncnc(N3CCCCC3)c2N(Cc2ccc(Br)cc2)C1=O (centres undefined)	DRD3 antagonist -53
CN1Cc2c(N3CCOCC3)nc3sc(C(=O)c4ccc(Br)cc4)c(N)c3c2CC1(C)C	DRD3 antagonist -50
C=CC(=O)Nc1ccc(CN2C(=O)N(c3c(Cl)c(OC)cc(OC)c3Cl)Cc3cnc(NCCCCN(CC)CC)nc32)cc1	DRD3 antagonist -65
COc1ccc(NC2C[C@H]3CCCC(=O)N4CC[C@@H](C2)[C@@H]34)cc1 (some centres undefined)	Glioma ERSR ind 50µM (no result: Nrf2 ARE act, DRD3 antagonist, DRD3 agonist)
COc1ccc(C)cc1NC(=O)c1cc2ccccn2n1	none (no result: DRD3 antagonist)
O=C(Cn1cc2c(n1)CCCC2)NCCCN1CCN(c2ccccc2F)CC1	DRD3 antagonist -83
COC(=O)c1ccc2c(c1)C(C)(C)C(/C=C/c1ccc(OC)c(OC)c1OC)=[N+]2C	DRD3 antagonist -88
COc1ccccc1C(=O)Nc1ccc2c(c1)CN(Cc1cnc(C)s1)CC2	none
Cc1ccc(OCC(O)CN2CCN(CCO)CC2)c(C)c1 (centres undefined)	none
COC(=O)c1ccccc1NS(=O)(=O)c1ccc(NC(C)=O)cc1	none
C=CC(C)(C)c1[nH]c2ccccc2c1C1=C(O)C(=O)C(c2c[nH]c3c(CC=C(C)C)cccc23)=C(O)C1=O	none (no result: Nrf2 ARE act, DRD3 antagonist, DRD3 agonist)
COc1ccc(/C=C2/CCCC(CN(C)C)C2=O)cc1 (centres undefined)	Nrf2 ARE act 10µM, DRD3 antagonist inconclusive
NC(=O)c1ccc(N=C2C(=O)Nc3ccc([N+](=O)[O-])cc32)cc1	DRD3 antagonist -62
Cc1ccc(S(=O)(=O)/N=C2/C=C(C3C(=O)CC(C)(C)CC3=O)C(=O)c3ccccc32)cc1	none
Cc1ccc(S(=O)(=O)CCC(=O)Nc2nc(-c3ccccn3)cs2)cc1	Nrf2 ARE act 14µM
O=C(O)C(Cc1cc(I)c(O)c(I)c1)c1ccccc1 (centres undefined)	none (no result: Nrf2 ARE act, DRD3 antagonist)
CCCCNCCOCCOc1ccc(C)cc1Br	DRD3 antagonist -80.6
COc1ccc(NC(=O)CCCNC(=O)Cn2cnc3sc(C)c(C)c3c2=O)cc1OC	DRD3 agonist 31.1
Cc1nn(C)c2c1c(-c1ccccc1)cc(=O)n2Cc1ccc(F)cc1	DRD3 agonist 31 (no result: DRD3 antagonist)
O=C1CC(N2CCN(C/C=C/c3ccccc3)CC2)C(=O)N1CCc1ccccc1 (centres undefined)	DRD3 antagonist inconclusive
Cc1ccc(CNC(=O)CN(C)S(=O)(=O)c2ccc3c(c2)c(=O)n(C)c(=O)n3C)cc1	none (no result: DRD3 antagonist)
Cc1cnc(-n2ncc(C(=O)NCc3ccncc3)c2C(C)C)nc1-c1ccc(F)cc1	none (no result: Nrf2 ARE act, DRD3 antagonist, DRD3 agonist)
C[C@@H]1CN([C@H](C)CO)C(=O)CCCn2cc(nn2)CO[C@H]1CN(C)C(=O)Nc1ccc(C(C)(C)C)cc1	DRD3 antagonist -100
O=c1[nH]c(=S)c2[nH]cnc2[nH]1	none (no result: Nrf2 ARE act, DRD3 antagonist, DRD3 agonist)
COc1ccc(CNC(=O)C2CCCN2c2nc(C)c3ccccc3n2)cc1 (centres undefined)	none (no result: Nrf2 ARE act, DRD3 antagonist, DRD3 agonist)
N=c1sccn1CC(=O)NCCc1ccc(Cl)cc1Cl	DRD3 antagonist -50
COc1cccc(-c2nc3cc4c(cc3cc2CN(C(=O)c2cccs2)C2CC2)CCC4)c1OC	none (no result: Nrf2 ARE act, DRD3 antagonist, DRD3 agonist)
Cc1ccc(SCC(=O)Nc2ccc(N3CCN(C)CC3)c(F)c2)c(C)c1	DRD3 antagonist -98.1
Cc1nc2sccn2c1CN1Cc2ccccc2OC(c2ccccc2F)C1 (centres undefined)	none (no result: Nrf2 ARE act, DRD3 antagonist, DRD3 agonist)
C=CCn1c(=O)n([C@@H]2O[C@H](CO)[C@@H](O)[C@H]2O)c2nc(N)[nH]c(=O)c21	none (no result: Nrf2 ARE act, Glioma ERSR ind, DRD3 antagonist)
O=C(NC1CCN(Cc2ccccc2)CC1)c1cccc(Br)c1	DRD3 antagonist -84.5
CN1CCc2nc(SCC(=O)Nc3cccc(F)c3)c(C#N)c(-c3cccs3)c2C1	DRD3 antagonist -50
CCOc1ccc2nc(NC(=O)CS(=O)(=O)c3ccc(C)cc3)sc2c1	DRD3 agonist 38
NC(=S)NN=Cc1c[nH]c2nccnc12	DRD3 antagonist active
COc1ccc(CCNC(=O)Cc2nn(C)c(=O)c3ccccc23)cc1OC	none
COc1ccc(CCC(=O)O)cc1	none (no result: Nrf2 ARE act, DRD3 antagonist, DRD3 agonist)
O=c1cc(O)c2c([nH]1)CCC2	none (no result: Nrf2 ARE act, DRD3 antagonist, DRD3 agonist)
Cc1ccc(CNC(=O)c2ccc3c(c2)nc2n3CCCC2)cc1	none (no result: DRD3 antagonist)
CC1(C)OC(=O)C2(Cc3ccccc3N3CCC(c4ccccc4)CC32)C(=O)O1 (centres undefined)	none (no result: Nrf2 ARE act, DRD3 antagonist, DRD3 agonist)
COCCCNCCCCOc1ccc(Br)cc1Cl	none
COC(=O)C(=Cc1ccc(OCc2ccc([N+](=O)[O-])cc2)c(OC)c1)C(=O)OC	Nrf2 ARE act 8.9µM, Glioma ERSR ind inconclusive
COC(=O)c1ccc(NC(=O)CCN2CCCCC2)cc1	DRD3 antagonist -52!
c1ccc(-n2ncc3c(N4CCN(CCOc5cccc6ccccc56)CC4)ncnc32)cc1	DRD3 agonist 40
O=C(O)CC(C(=O)OCC1CCCO1)N1CCOCC1 (centres undefined)	none
C/C(=N\OCC(=O)Nc1ccccc1Br)c1cccs1	Nrf2 ARE act 22µM
Cc1ccc(S(=O)(=O)O/N=C2\CCCc3ccccc32)cc1	none
O=C(/C=C/c1ccc(Cl)cc1Cl)NC(=S)Nc1ccc(CN2CCOCC2)cc1	DRD3 antagonist -83
CCC[C@@H](CN1CCC[C@H]1CN1C(N)=NC[C@H]1CC(C)C)N1C[C@@H](Cc2ccccc2)N(CCc2ccc(Cl)c(Cl)c2)C1=N	none
O=C(CCCCCCC(=O)Nc1ccccc1)NO	Nrf2 ARE act 4.47µM (no result: DRD3 antagonist)
COc1ccccc1NS(=O)(=O)c1ccc(-c2cc(C)no2)s1	DRD3 agonist 51
OCCN1CCN(CC(O)COCC2COc3ccccc3O2)CC1 (centres undefined)	none
Cc1ccc(CN2CCN(CC(C)C)C(CCO)C2)s1 (centres undefined)	none
Cc1ccc2c(c1)c(CC(NC(=O)c1ccccc1Oc1ccccc1)C(=O)O)cn2C(=O)OCc1ccccc1 (centres undefined)	none (no result: Nrf2 ARE act, DRD3 antagonist, DRD3 agonist)
Cc1ccsc1C(=O)N(Cc1cc2ccc(F)cc2nc1N1CCC(O)CC1)CC1CCCO1 (centres undefined)	none (no result: Nrf2 ARE act, DRD3 antagonist, DRD3 agonist)
